PubChem BioAssay AID651871 (Sanford-Burnham Center for Chemical Genomics, 2012)
Several values for one entry are separate records, joined by “and”; a condition that tells them apart may be missing. Equal values may be shown once.

These compounds were tested on H9c2 (assay: cardiomyocyte survival under oxidative or metabolic stress – cell-based, panel, H9c2 and HL-1, ATP luminescence, set 2, SAR follow-up (AID 651871;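 further: cells exposed to stressor for 2 h before ATP readout; reference of the scale not given here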)). Conditions: H9c2/HL-1 cardiomyocytes, 2-deoxyglucose stress, with 2-deoxyglucose; run 1, at 79 µM (top of the series).

SMILES	activity (protection/inhibition)
COc1ccc2nc(-c3cc(OC)c(OC)c(OC)c3)cc(C(=O)NCC(=O)Nc3ccc(C(C)=O)cc3)c2c1	74.1%
COc1ccc2c(c1OC)C(=O)N1c3ccccc3C(=O)N(Cc3cccc(Cl)c3Cl)C21 (stereo not drawn)	80.3% and 69.7% and -3.54%
CCOC(=O)c1cccc(NC(=O)CNC(=O)c2cc(-c3cc(OC)c(OC)c(OC)c3)nc3ccccc23)c1	92.1%
